The full ranking holds about 33,000 sequences; the median of “E-score (-0.5 to 0.5)” is about -0.015, and the highest 2% start at about 0.3. For the sample, the highest values were picked, then their nearest neighbours and some sequences at random.
Molecular target: T1, Abf1 (UniProt P14164)
T1 sequence: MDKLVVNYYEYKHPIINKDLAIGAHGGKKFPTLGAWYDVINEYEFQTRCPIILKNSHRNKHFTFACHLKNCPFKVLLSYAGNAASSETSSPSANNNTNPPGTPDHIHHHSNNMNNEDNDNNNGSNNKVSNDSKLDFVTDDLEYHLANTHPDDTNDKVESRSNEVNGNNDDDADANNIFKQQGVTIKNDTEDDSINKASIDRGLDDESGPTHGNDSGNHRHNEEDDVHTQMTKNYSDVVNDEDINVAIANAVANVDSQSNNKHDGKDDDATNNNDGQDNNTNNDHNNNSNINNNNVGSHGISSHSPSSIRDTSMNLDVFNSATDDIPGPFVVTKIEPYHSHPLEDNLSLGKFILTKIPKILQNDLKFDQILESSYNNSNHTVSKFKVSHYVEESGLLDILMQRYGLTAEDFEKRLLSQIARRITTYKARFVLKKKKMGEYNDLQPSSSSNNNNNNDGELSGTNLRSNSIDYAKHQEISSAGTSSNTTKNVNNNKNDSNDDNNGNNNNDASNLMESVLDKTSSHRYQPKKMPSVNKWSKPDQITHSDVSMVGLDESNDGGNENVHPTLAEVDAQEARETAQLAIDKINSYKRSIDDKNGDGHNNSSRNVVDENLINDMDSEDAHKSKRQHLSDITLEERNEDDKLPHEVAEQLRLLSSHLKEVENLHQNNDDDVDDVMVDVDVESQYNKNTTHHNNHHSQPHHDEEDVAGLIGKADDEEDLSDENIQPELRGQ
Test: PBM E-score (8-mer binding enrichment) (E-score (-0.5 to 0.5)); higher = stronger / more preferred TF binding
Conditions: protein concentration: 200 nM; construct: GST-full length
Outline: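 The E-score, a modified Wilcoxon-Mann-Whitney statistic, was computed by the Universal PBM Analysis Suite for every ungapped eight-base word pooled with its reverse complement. Scans behind it were normalised with masliner after bound GST-tagged yeast transcription factors were detected with fluorescent anti-GST. The proteins, at about 100-200 nM, had been applied to universal all-10-mer Agilent arrays made double-stranded by primer extension.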

Sequence | PBM E-score
AGAAGGCG | -0.119
AGTCAGCC | -0.181
ATGTCATC | 0.394
AAAGTGGC | -0.118
GCTGTCAC | 0.197
ATCTGAAG | -0.1
AAATCGTG | 0.192
AAATTCGC | 0.0441
CGACGAAG | 0.357
GGAGGTCA | 0.0571
GGTGACGA | 0.276
AATAAATG | 0.149
AACCGATT | 0.0401
CGACGTAC | 0.322
CACGTACA | 0.0758
CACCCGCA | -0.205
AGGTTATC | 0.0463
CTCATTTA | 0.0543
CACGAGTC | 0.0257
ACGACGGA | 0.251
ATGACACA | 0.266
TCGCGGAA | 0.0001
CCCACGAC | 0.0916
ATACACGA | 0.179
AGTGTTCA | -0.11

Sequence | PBM E-score
CCGAAGGA | -0.29
TGGGACAA | 0.0227
CGGGCGCA | -0.146
CCGTACCC | 0.267
CATGATCG | 0.0839
GCCACTTA | -0.0218
CGCGTTGA | 0.0564
CGACGTGA | 0.297
GTATATGA | 0.12
TCATATGA | 0.101
GTATAATA | 0.299
GTGTACTA | 0.165
ATCATGAA | 0.121
AACATTTA | 0.0911
ACTGGAGA | -0.174
GGGCAGCA | -0.256
ATTGACGC | -0.156
CGTTACAA | 0.195
CGTAATAC | 0.303
AAAAGATA | 0.182
AACGCAAC | 0.0366
TGTACAAA | 0.0674
CTCACTGC | -0.0817
CTTTTAGA | -0.028
CGTACAAC | 0.276

Sequence | PBM E-score
CCTGGCCA | -0.161
TCAGGACA | 0.156
TAATATCA | 0.344
CAGCAAGG | -0.192
CGATGATA | 0.305
GAACACAA | -0.0576
ACGAAAGG | 0.276
CGTACGGC | 0.396
TGTAACAA | 0.0346
ATCACCGG | 0.101
ATCACTCC | 0.345
GACTTCTC | 0.167
ATGATAGC | 0.24
AAAATGAT | 0.387
AAGATATG | 0.283
AATAAATT | 0.313
ATACGAAT | 0.275
CAGAAGGG | -0.136
GTATGATA | 0.327
CCAGCCAC | -0.0544
ATGATCAT | 0.387
CCACCTAG | -0.225
CCCGTGCG | 0.054
ACGACTCG | 0.144
ACATCACT | 0.415

Sequence | PBM E-score
ATCACTAA | 0.359
GCGGCACA | 0.112
ACGAAGTA | 0.169
ACGTCTAG | 0.167
TGATGACA | 0.376
ACTGGTAT | 0.0243
CCACCGTA | 0.341
ACGGACGA | 0.263
ACGAAAGC | 0.356
ACCCTACA | -0.153
AAGTCACT | 0.304
AGACCATC | -0.195
ATGATCTC | 0.296
ACCGGACG | -0.0917
AACTGCGA | -0.0488
GCCTCCAA | -0.121
CATCACCA | 0.176
ATGCACGC | -0.131
CACGGCGA | 0.305
TCTCTGCA | 0.0379
CACTAGCC | 0.144
CGAGGGAC | -0.189
AGATCACG | 0.35
ATGATGTA | 0.272
GACGAAAC | 0.344

Sequence | PBM E-score
GAGTTGTA | 0.0502
ATGACAGC | 0.199
ACGATGGC | 0.0358
CACAACCC | -0.194
CTAATTCC | 0.0379
CGATATCG | 0.372
ATGATTGC | 0.0463
GATCATGA | 0.227
AACGAACG | 0.144
CACGTGCA | 0.139
CTGTCGGA | -0.123
ATTTATCA | 0.314
GTAGTGAC | 0.35
CATGATGG | -0.191
ATACAACA | 0.0798
GGCACGAA | 0.103
GTCATTTA | 0.313
GGTCCTGA | -0.0764
GGGTAGAA | -0.0486
ATAAGTGG | 0.126
GCGTAAAA | 0.103
GGGGGCCA | -0.462
AGTACATA | 0.0814
AGGTGACG | 0.0988
AGCATCAT | 0.0136

Sequence | PBM E-score
GACGATAC | 0.278
GTCATCAC | 0.334
CATCCCCG | -0.108
TGTATCAA | -0.0209
ACGTCACC | 0.22
CATTACGA | 0.128
GGTTATCA | 0.272
CAACAAAC | -0.112
GGCGTACA | 0.0819
AACCAGAA | 0.0884
TCCGTTAA | 0.0849
AAGACGAG | -0.0454
AAGGTTCT | -0.189
ATCATTTA | 0.305
AAGTGAGG | -0.0213
GCGTCCTA | -0.0099
CTTTACCC | -0.141
CTTGTCAA | 0.0838
TAGTTCAA | -0.0129
AAGGCGGC | -0.00603
CAAACGAC | 0.198
ATCGTCTC | 0.25
ATGTCATG | 0.349
ACATCCTA | 0.0617
GTATGAGA | 0.145

Sequence | PBM E-score
ATGCATAC | 0.0289
CGACGTAA | 0.123
TCCGTGCA | 0.312
CAACGATA | 0.25
AATCGTGA | 0.175
ACGGCGCT | 0.09
AGTCGTAC | 0.169
AACAGCCC | -0.373
GATAATAA | 0.24
GGACGAAC | 0.323
AGGTCGAT | 0.132
CTACGAAA | 0.122
GATCGGGC | -0.195
ACGGCGCG | 0.324
ATAGATAC | -0.0386
CGTACAAG | 0.357
AGGATCTC | -0.0704
GCACGAAA | 0.336
GTTGACTA | -0.164
ACCGTCAT | 0.362
TCAGTAGA | -0.0357
CGGGATGA | 0.0791
